Reference: PubChem BioAssay
Active and inactive are the calls of the source.

Assays:
[1] = system: Human papillomavirus type 1a protein E7 (residues 44-93); experiment: small molecules binding HPV E7 44-93 – biochemical, small-molecule microarray, residues 44-93, 635 nm fluorescence, primary screen (AID 1108); settings: fluorescence 635 nm, higher = more signal;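 note: E7 fragment applied at 1 µg/mL in TBST for 1 h at 4 C; score combines spot fluorescence with its signal to noise ratio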
[2] = hepatitis C replication reporter changes, two-sided – Huh7 cells, luciferase reporter, HCV replication inhibitor project, primary screen (AID 1109); settings: Huh7 HCV replicon luciferase reporter, 48 h; higher = more signal;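 note: huh7 hepatoma cells harbouring a luciferase neomycin HCV replicon reporter; luciferase luminescence as measure of HCV replicon replication; test concentration not given here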
[3] = biological target: Left-right determination factor 2 (Homo sapiens) (UniProt O00292); experiment: small molecules binding LEFTY2 protein – biochemical, small-molecule microarray, 635 nm fluorescence scan, primary screen (AID 1110); settings: higher = more signal
[4] = biological target: Calmodulin-1 (Homo sapiens) (UniProt P0DP23); experiment: small molecules binding calmodulin-1 with EGTA – biochemical, small-molecule microarray, Cy5-labelled CALM1, profiling panel (AID 1111); settings: Cy5-CALM1 binding fluorescence, higher = more signal;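 note: labelled calmodulin applied in Tris saline Tween buffer holding calcium plus EGTA and DTT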
[5] = biological target: Calmodulin-1 (Homo sapiens) (UniProt P0DP23); experiment: small molecules binding Ca-loaded calmodulin-1 – biochemical, small-molecule microarray, Cy5-labelled CALM1, plus calcium, artefact control for SMM control-protein annotation, profiling panel (AID 1112); settings: Cy5-CALM1 binding fluorescence, higher = more signal;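 note: score merges spot fluorescence with signal to noise from triplicate slides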
[6] = probe aWnt5a binding to arrayed compounds – biochemical, biotinylated probe, 635/667 nm fluorescence, primary screen (AID 1113); settings: small-molecule microarray, higher = more signal;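 note: score merges 667 nm fluorescence intensity with signal-to-noise per printed feature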
[7] = probe aShh binding to arrayed compounds – biochemical, biotinylated probe, 635/667 nm fluorescence, primary screen (AID 1114); settings: small-molecule microarray, higher = more signal;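 note: probe is biotin-labelled aShh protein from a stem cell growth factor screen; measures binding of labelled protein to compounds printed on the slide; score merges feature fluorescence at 667 nm with signal-to-noise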
[8] = probe aNog binding to arrayed compounds – biochemical, biotinylated probe, 635/667 nm fluorescence, primary screen (AID 1115); settings: small-molecule microarray, higher = more signal;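 note: probe is biotinylated aNog protein used at 0.15 µg/mL for 1 h at 4 C; z-score combines 667 nm fluorescence of each spot with its signal to noise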
[9] = biological target: Torsin-1A-interacting protein 1 (Homo sapiens) (UniProt Q5JTV8); experiment: compound microarray binding of lysate hLAP1 – cell lysate, small-molecule microarray, COS7 lysate, 635/667 nm fluorescence, primary screen (AID 1116); settings: 635 nm fluorescence, higher = more signal
[10] = biological target: Alpha-bungarotoxin (Bungarus multicinctus) (UniProt P60615); experiment: compounds binding labelled alpha-BTX control protein – biochemical, small-molecule microarray, Alexa647 label, 635/667 nm fluorescence, artefact control for SMM control protein annotation, profiling panel (AID 1117); settings: alpha-BTX-A647 binding fluorescence, higher = more signal
[11] = biological target: Albumin (Bos taurus) (UniProt P02769); experiment: compounds binding labelled BSA control protein – biochemical, small-molecule microarray, Alexa647 label, 635/667 nm fluorescence, artefact control for SMM control protein annotation, profiling panel (AID 1118); settings: BSA-A647 binding, fluorescence 635 nm, higher = more signal;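 note: score merges 667 nm emission intensity and signal-to-noise per printed compound spot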
[12] = probe aXIP binding to arrayed compounds – biochemical, NeuroSMM set, 635/667 nm fluorescence, primary screen (AID 1119); settings: small-molecule microarray, higher = more signal, called active from +8 up or from −8 down;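 note: probe is the protein aXip251-270 applied at 1 µg/mL to compound-printed slides; binding of probe to printed compounds measured as 667 nm fluorescence plus signal to noise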
[13] = probe aNOTCH3 binding on compound microarray – biochemical, small-molecule microarray, 635/667 nm fluorescence, primary screen (AID 1120); settings: higher = more signal;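 note: probe is a biotin-tagged antibody raised against NOTCH3 rather than NOTCH3 protein; score merges spot fluorescence near 667 nm with spot signal to noise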
[14] = probe aNOTCH2 binding on compound microarray – biochemical, small-molecule microarray, 635/667 nm fluorescence, primary screen (AID 1121); settings: higher = more signal;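 note: score merges feature fluorescence read at 667 nm with its signal to noise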
[15] = biological target: Carbonic anhydrase 2 (Homo sapiens) (UniProt P00918); experiment: compounds binding carbonic anhydrase 2 – biochemical, small-molecule microarray, Alexa647-labelled CAII, profiling panel (AID 1122); settings: CAII-A647 binding fluorescence, higher = more signal
[16] = COS7 lysate on small-molecule microarray, probe aHis, 635 nm (AID 1123); settings: COS7 cell lysate, fluorescence, higher = more signal;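 note: z-score combines 667nm fluorescence intensity with signal-to-noise per printed compound spot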
[17] = probe aLAP1 signal on lysate-treated microarray – cell lysate, small-molecule microarray, COS7 lysate, primary screen (AID 1124); settings: probe aLAP1, fluorescence, higher = more signal;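 note: lysate comes from COS7 cells expressing LAP1 and is applied at 0.3 µg/mL; score merges spot fluorescence near 667 nm with signal-to-noise over triplicate slides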
[18] = system: Sam68 (KHDRBS1); experiment: compounds binding KHDRBS1 protein – biochemical, small-molecule microarray, 635 nm fluorescence, primary screen (AID 1125); settings: higher = more signal;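 note: score merges 667 nm channel intensity with signal to noise over triplicate slides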
[19] = system: Chordin-like protein 2 (CHRDL2); experiment: compounds binding chordin-like 2 – biochemical, small-molecule microarray, 635 nm fluorescence, primary screen (AID 1126); settings: fluorescence 635 nm, higher = more signal;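 note: printed compound slides probed with Chrdl2 protein at 4 µg/mL for 1 h at 4 C; score merges 667 nm emission intensity with signal to noise over three replicate slides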
[20] = biological target: Concanavalin-A (Canavalia ensiformis) (UniProt P02866); experiment: compounds binding concanavalin A lectin – biochemical, small-molecule microarray, Alexa647 label, 635 nm, artefact control for SMM control protein annotation, primary screen (AID 1127); settings: ConA-A647 binding fluorescence, higher = more signal;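 note: z combines 667 nm emission intensity with signal-to-noise across three replicate slides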
Concanavalin-A (Canavalia ensiformis), sequence (P02866 whole entry, looked up): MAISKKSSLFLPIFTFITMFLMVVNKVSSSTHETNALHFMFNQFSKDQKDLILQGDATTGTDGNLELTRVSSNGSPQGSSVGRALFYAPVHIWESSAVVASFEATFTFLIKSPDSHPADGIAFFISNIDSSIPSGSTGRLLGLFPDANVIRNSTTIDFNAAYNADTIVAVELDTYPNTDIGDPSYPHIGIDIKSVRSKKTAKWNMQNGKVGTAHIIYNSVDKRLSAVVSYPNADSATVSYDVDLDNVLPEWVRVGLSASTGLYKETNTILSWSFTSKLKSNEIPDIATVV

Albumin (Bos taurus), sequence (P02769 whole entry, looked up): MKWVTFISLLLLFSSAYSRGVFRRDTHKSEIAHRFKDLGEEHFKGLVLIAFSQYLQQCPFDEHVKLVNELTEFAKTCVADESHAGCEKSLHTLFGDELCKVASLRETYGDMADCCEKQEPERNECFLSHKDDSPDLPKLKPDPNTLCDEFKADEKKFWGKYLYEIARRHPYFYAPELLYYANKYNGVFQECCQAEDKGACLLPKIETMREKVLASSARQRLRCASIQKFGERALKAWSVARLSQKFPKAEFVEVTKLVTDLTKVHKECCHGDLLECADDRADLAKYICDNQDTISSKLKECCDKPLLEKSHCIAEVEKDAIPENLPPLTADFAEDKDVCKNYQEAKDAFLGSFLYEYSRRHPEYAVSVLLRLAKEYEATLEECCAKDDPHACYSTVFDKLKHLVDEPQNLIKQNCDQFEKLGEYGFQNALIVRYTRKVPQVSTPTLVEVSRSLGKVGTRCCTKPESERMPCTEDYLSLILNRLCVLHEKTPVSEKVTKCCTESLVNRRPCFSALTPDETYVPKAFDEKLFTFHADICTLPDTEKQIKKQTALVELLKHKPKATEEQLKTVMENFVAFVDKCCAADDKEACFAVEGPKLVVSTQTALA
Torsin-1A-interacting protein 1 (Homo sapiens), sequence (Q5JTV8 whole entry, looked up): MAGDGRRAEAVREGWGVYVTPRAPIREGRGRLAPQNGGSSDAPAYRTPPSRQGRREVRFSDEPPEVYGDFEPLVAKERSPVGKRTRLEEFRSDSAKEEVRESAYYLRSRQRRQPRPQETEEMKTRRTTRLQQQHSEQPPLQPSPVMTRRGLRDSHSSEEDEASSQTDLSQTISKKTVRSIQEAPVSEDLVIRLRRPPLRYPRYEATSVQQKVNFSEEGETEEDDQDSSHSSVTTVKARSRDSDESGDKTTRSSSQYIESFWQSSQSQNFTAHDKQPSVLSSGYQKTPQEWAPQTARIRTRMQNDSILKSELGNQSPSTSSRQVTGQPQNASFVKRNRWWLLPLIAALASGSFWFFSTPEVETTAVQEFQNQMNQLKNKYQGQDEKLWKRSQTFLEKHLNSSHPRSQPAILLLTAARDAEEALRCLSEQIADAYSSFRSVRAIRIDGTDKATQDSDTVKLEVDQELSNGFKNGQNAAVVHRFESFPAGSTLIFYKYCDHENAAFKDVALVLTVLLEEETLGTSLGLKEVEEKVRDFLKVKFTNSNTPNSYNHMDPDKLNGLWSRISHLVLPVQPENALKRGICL
Left-right determination factor 2 (Homo sapiens), sequence (O00292 whole entry, looked up): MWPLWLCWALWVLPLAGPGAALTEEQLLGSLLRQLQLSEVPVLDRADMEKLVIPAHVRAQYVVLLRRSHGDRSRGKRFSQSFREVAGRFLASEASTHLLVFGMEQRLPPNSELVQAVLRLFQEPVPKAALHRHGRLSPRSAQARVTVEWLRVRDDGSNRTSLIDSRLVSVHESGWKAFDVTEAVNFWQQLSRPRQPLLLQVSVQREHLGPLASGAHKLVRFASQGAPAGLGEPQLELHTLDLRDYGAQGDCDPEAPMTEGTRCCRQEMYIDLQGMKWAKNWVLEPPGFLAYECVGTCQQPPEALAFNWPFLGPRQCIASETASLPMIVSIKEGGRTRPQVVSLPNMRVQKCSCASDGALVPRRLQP
Alpha-bungarotoxin (Bungarus multicinctus), sequence (P60615 whole entry, looked up): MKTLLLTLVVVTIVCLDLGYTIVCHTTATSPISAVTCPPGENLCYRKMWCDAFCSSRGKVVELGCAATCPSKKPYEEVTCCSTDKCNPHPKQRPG

Compound | composite z-score [1] | z-score [2] | composite z-score [3] | composite z-score [4] | composite z-score [5] | composite z-score [6] | composite z-score [7] | composite z-score [8] | composite z-score [9] | composite z-score [10] | composite z-score [11] | composite Z-score [12] | composite z-score [13] | composite z-score [14] | composite z-score [15] | composite z-score [16] | composite z-score [17] | composite z-score [18] | composite z-score [19] | composite z-score [20]
Cc1ccccc1C(O)C1C=CC2C(=O)N(C)C(=O)C2N1Nc1ccc([N+](=O)[O-])cc1[N+](=O)[O-] (stereo not given) | 1.45 | 0.265 | 0.0979 | 1.43 | 1.08 | 0.14 | 0.254 | -0.235 | 1.24 | 1.36 | 0.953 | 0.451 (inactive) | 0.338 | -0.108 | 0.671 | 2.47 | 0.288 | 1.29 | -0.723 | 1.16
C=CCC(OC(C)=O)[C@@H]1[C@@H](N(Cc2cc3ccccc3o2)C(=O)Cc2ccc(OC)cc2)c2cc(OCCCO)ccc2N1C(=O)c1ccc(-c2ccccc2)cc1 (stereo not given in full) | 0.0962 | -0.71 | -0.214 | -0.365 | 0.468 | -0.0767 | -0.147 | -0.23 | -0.113 | 0.0856 | 0.0023 | -0.287 (inactive) | 0.111 | 0.0098 | -0.137 | -0.338 | -0.0843 | -0.494 | 0.224 | -1.15
C=C(CCCC)/C(=C/C[C@H](OC(=O)c1ccncc1)c1ccc(CO)o1)c1cc(C(=O)OC)ccc1OC | -0.0541 | -1.93 | 0.982 | 0.786 | -0.324 | -0.196 | 0.256 | 0.95 | 0.539 | 1.28 | 0.572 | 0.243 (inactive) | 0.201 | -0.0534 | 0.609 | 1.38 | 0.51 | 1.31 | 0.487 | 1.02
COCCCNC(=O)[C@@H]1c2ccccc2C(=O)N(c2ccc(C)cn2)[C@H]1c1ccc(CO)cc1 | -0.745 | 0.176 | -1.83 | -0.878 | -0.827 | -0.363 | -0.19 | -0.244 | -2.83 | -0.958 | -0.767 | 0.567 (inactive) | -0.644 | -0.18 | 0.0072 | -0.908 | -0.721 | -1.42 | -2.03 | -0.482
O=C(O)[C@@]1(Cc2ccccc2)COC(c2ccc(OCCCO)cc2)=N1 | 0.0262 | 0.923 | -0.714 | -0.106 | 0.0951 | -0.217 | 0.214 | 0.0254 | 0.28 | -0.47 | -0.584 | 0.133 (inactive) | -0.197 | -0.135 | 0.844 | 0.502 | -0.131 | -0.21 | -0.675 | -0.115
CC(C)(C)OC(=O)CC[C@@]1(C(=O)N2CCCCC2)N=C(c2ccc(OCCCO)cc2)O[C@@H]1c1ccccc1N=[N+]=[N-] | 1.03 | 0.0393 | 0.503 | 1.07 | 0.398 | 0.0434 | 0.0638 | 1.92 | 1.27 | 0.451 | 0.943 | -0.15 (inactive) | 0.4 | 0.127 | 0.775 | 2.94 | 1.58 | 1.29 | 0.142 | 1.17
O=C1C[C@@](C(=O)NCc2ccccc2)(c2ccc([N+](=O)[O-])cc2)[C@@H](c2ccc(CO)cc2I)N1C1CCCCC1 | 1.14 | -2.36 | 0.597 | 0.261 | 0.315 | 0.0733 | 0.192 | -0.175 | 0.52 | 0.414 | -0.13 | -0.0966 (inactive) | 0.446 | 0.202 | 0.448 | 1.15 | -0.0355 | 1.23 | 0.633 | 0.957
CCCC=C(CCC)[C@@H](NS(=O)(=O)c1cccc2cccnc12)c1ccc(C(=O)OC)cc1 | 0.591 | 0.347 | 0.804 | 0.156 | -0.2 | 1.77 | 0.0093 | 3.92 | 0.354 | -0.0527 | -0.207 | 0.242 (inactive) | 2.12 | 1.16 | 0.771 | 0.313 | 0.392 | 0.287 | 0.599 | 0.782
COCCOC(=O)N1C(=O)[C@@]2(c3cc(C#CCCO)ccc31)[C@H](c1ccc(OCCO)cc1)N1[C@H](c3ccccc3)[C@H](c3ccccc3)OC(=O)[C@H]1[C@@H]2C(=O)N1CCc2cc(OC)c(OC)cc2C1 | 1.39 | -1.12 | 0.503 | 0.759 | 0.215 | -0.124 | -0.0904 | 0.0531 | -0.0856 | 0.642 | -0.627 | 0.443 (inactive) | 0.0893 | -0.0731 | 0.239 | 1.06 | 1.48 | 1.31 | 0.559 | 1.08
CC(C)CNC(=O)[C@@]1(c2ccc([N+](=O)[O-])cc2)CC(=O)N(C(C)C)[C@@H]1c1ccc(CO)cc1 | 0.212 | -0.687 | -1.53 | -0.505 | 0.739 | -0.12 | -0.0738 | -0.428 | -0.534 | -0.186 | 0.1 | 1 (inactive) | -0.273 | -0.161 | 0.735 | 1.59 | 0.664 | 0.3 | -2.39 | 0.0801
Cc1ccc(C(C)CC(O)C2C=CC3C(=O)N(Cc4ccccc4)C(=O)C3N2n2cnnc2)o1 (stereo not given) | 1.22 | 0.236 | -0.304 | 0.455 | 0.0454 | 0.688 | 0.765 | 2.12 | 0.342 | 0.279 | 1.03 | 0.391 (inactive) | 1.3 | 0.654 | 0.461 | 1.7 | 0.704 | 1.12 | -0.377 | 1.17
